# High-throughput results from PubChem.
# ERG-DNA inh: ERG Ets/DNA interaction inhibition. P11308. fluorescence polarization, His-ERG Ets domain / labelled DNA. Potency, µM (top dose mostly 76.9 µM), usual class: inhibitors. hit rate 0.028% among 370,000. AID 624246; active means well fitted inhibition curve with a large enough effect in the polarisation, with a control signal flat; inconclusive means small, poorly fitted or top-dose-only effect, or effect the other way, or a change in a side signal; inactive means no such curve, though single readings can be large or run the other way; the % refers to the polarisation;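 further: polarization taken with two DNA probes labelled with fluorescein and Texas red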
#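 His-tagged ERG Ets domain (1 uM in the protein solution; 300mM KCl, 50mM Tris-HCl, 1mM EDTA, 1mM DTT, pH 7.5) received compound, then a probe mix of 5 nM fluorescein-DNA and 100nM Texas-615-DNA. Fluorescence polarization was read for both dyes.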
# TR SRC2 fluor cs: alters Texas Red total fluorescence, flagging assay interference | AID 1479 | Potency, µM (top dose mostly 106 µM) | TRb/SRC2 Texas Red total fluorescence interference | hit rate 0.29% among 280,000; active means well fitted curve in either direction with a large enough effect; inconclusive means small, poorly fitted or top-dose-only effect
#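 Human TRb ligand-binding domain at 0.6 uM with 20 nM Texas Red SRC2 peptide in Tris buffer containing 1 uM T3 and 5% DMSO, incubated with compound 5 h at ambient temperature. Total fluorescence (555/632 nm) calculated as parallel + 2 × perpendicular.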
# GoLoco inh red: inhibitors of human Gai1-RGS12 GoLoco interaction (red fluorophore). P63096. Gai1:RGS12 GoLoco peptide FP, rhodamine, 10 min. Potency, µM (doses to about 61.6 µM), most hits filed as inhibitors. hit rate 0.44% among 230,000. AID 880; active means well fitted inhibition curve with a large enough effect, not every such curve was filed as active; inactive means no such curve, though single readings can be large or run the other way; further: nearly all actives have a fitted effect of over 30% in size
# CBFb-RUNX1 inh: CBF-beta/RUNX1 interaction disruption; Q01196+Q13951; AlphaScreen CBFb-His/RUNX1-biotin binding, biochemical; Potency, µM (highest dose often 59.8 µM), most hits filed as inhibitors; 230,000 tested, under 10 active; AID 1477
# Target sequence (Q01196 whole entry, looked up): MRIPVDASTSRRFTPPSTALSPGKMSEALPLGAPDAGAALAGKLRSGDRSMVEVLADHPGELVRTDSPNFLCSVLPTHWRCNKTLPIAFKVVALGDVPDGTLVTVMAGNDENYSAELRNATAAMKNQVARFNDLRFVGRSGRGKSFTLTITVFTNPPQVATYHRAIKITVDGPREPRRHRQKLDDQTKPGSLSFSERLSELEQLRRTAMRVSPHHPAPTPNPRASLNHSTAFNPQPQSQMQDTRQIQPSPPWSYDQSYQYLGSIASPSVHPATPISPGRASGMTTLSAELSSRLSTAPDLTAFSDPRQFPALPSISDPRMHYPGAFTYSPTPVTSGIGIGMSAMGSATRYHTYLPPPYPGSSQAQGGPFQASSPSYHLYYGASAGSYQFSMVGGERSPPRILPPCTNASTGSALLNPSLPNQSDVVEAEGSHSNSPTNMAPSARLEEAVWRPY
# Target sequence (Q13951 whole entry, looked up): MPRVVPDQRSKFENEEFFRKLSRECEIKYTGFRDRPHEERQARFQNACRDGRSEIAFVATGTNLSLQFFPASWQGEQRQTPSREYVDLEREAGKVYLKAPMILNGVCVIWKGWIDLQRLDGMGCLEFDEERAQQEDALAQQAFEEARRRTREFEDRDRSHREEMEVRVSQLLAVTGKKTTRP
#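 CBF-beta (His) and RUNX1 (biotin), 30 nM each; 20 min preassociation; + compound, 15 min; + beads 50 ng each (Ni, streptavidin), 90 min; RT; AlphaScreen read.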
# TRb SRC2 PPI: inhibitors of human thyroid hormone receptor beta-SRC2 interaction | P10828 | TRbeta-SRC2 peptide binding, fluorescence polarization; receptor liganded with 1 µM T3 | Potency, µM (top dose mostly 106 µM), hits mostly inhibitors | hit rate 0.065% among 280,000 | AID 1469; further: nearly all actives have a fitted effect of over 50% in size
#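 Decrease in fluorescence polarization of 20 nM Texas Red SRC2 coactivator peptide flagged inhibition of its binding to 0.6 uM TRb LBD; 1 uM T3 included, incubation 5 hr, ex 555/em 632 nm.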
# Numbers stand for hits; n = inactive; u = inconclusive; x = not tested or not shown; [ ] = another dose, or the depositor's remark. This is one part of a sample in which hits are shown more often than they occur. Unless noted, the call rests on the fitted dose curve; in most records, active means well fitted curve in the direction sought with a large enough effect; inconclusive means small, poorly fitted or top-dose-only effect, or another doubt; inactive means no such curve, though single readings can be large; an effect the other way counts as inactive or inconclusive.
SMILES,ERG-DNA inh,TR SRC2 fluor cs,GoLoco inh red,CBFb-RUNX1 inh,TRb SRC2 PPI
COC1=C(Nc2ccc(OC)cc2)C(=O)c2ccccc2C1=O,n,n,n,n,n
COc1ccc(C(=O)Nc2cccc(-c3nc4cccnc4s3)c2C)c(OC)c1,n,100µM[quencher],x,x,n
CCc1ccc(C(=O)NNC(=O)C2CSC3(C)CCC(=O)N23)cc1 (centres undefined),n,x,x,x,x
O=C(O)[C@H]1CCCC[C@@H]1c1c2ccc(=O)c(O)c-2oc2c(O)c(O)ccc12,x,x,n[14.2 µM],x,x
Cc1cc(C)cc(NS(=O)(=O)c2ccc3c(c2)NC(=O)C(C)S3)c1 (centres undefined),n,n,x,x,n
O=C(Nc1ccc2nc(-c3ccco3)c(-c3ccco3)nc2c1)NC1CC1,n,35µM[quencher],n,x,n
CCO/C=C1\SC(=S)N(c2ccc(Cl)cc2)C1=O,n,n,n,n,u
N#C/C(=C/c1ccc(N2CCOCC2)o1)c1ccc(Br)cc1,n,n,n,n,n
O=C(N/N=C/c1cc2c3c(c1O)CCCN3CCC2)c1ccccc1O,u,n,28µM,x,n
Cc1cc(NS(=O)(=O)c2c(C)[nH]c(=O)[nH]c2=O)ccc1Br,n,x,x,x,x
CCN(CC)c1ccc(NC(=O)CCCCCN2C(=O)c3ccccc3C2=O)cc1,n,n,22µM,n,n
Cc1ccc2c(N)c(C)ccc2c1,n,n,n,n,n
C[N+](C)(C)CC/C=C1/c2ccccc2CSc2ccccc21,n,n,2.2µM,n,n
CC1=Nc2cc(C(=O)NC(C)C)ccc2Sc2ccc(C)cc21,n,n,x,x,n
O=S(=O)(c1ccc2nc(-c3ccco3)c(-c3ccco3)nc2c1)N1CCOCC1,n,6.3µM[quencher],n,x,n
CC[n+]1c(/C=C/C=C/N(C(C)=O)c2ccccc2)sc2ccccc21,n,n,n,n,n
COc1cc(NC(=O)COC(=O)CNC(=O)c2ccc(Cl)cc2)c(C)cc1[N+](=O)[O-],n,n,n,n,n
O=C(O)CN(CCCN(CC(=O)O)CC(=O)O)CC(=O)O,x,n,x,x,n
O=C(NCCCO)Nc1ccc2nc(-c3ccco3)c(-c3ccco3)nc2c1,x,14µM[quencher],n,x,n
O=C(NNC(=S)Nc1ccc(OC(F)F)cc1)c1cc2c(s1)CCCC2,n,631µM[quencher],n,n,n
Cc1ccc2cc3c(N)c4c(C)ccc(C)c4nc3nc2c1,n,n,18µM,n,n
Cc1cccn2c(=O)c(/C=C(\C#N)C(=O)NC3CCS(=O)(=O)C3)c(N3CCC(C(N)=O)CC3)nc12 (centres undefined),n,0.0003µM[quencher],n,n,n
COc1ccc(Br)cc1CNc1ccc(O)cc1,n,u,20µM,u,8.9µM
O=C(Cn1nc(C(F)(F)F)c2c1CCCC2)Nc1ccc(Br)cc1,n,n,x,x,n
Cc1c(C(=O)Nc2nonc2-c2ccc(F)cc2)oc2ccc(F)cc12,n,x,x,x,x
SMILES,ERG-DNA inh,TR SRC2 fluor cs,GoLoco inh red,CBFb-RUNX1 inh,TRb SRC2 PPI
C[C@H]([C@H](O)c1ccccc1)N(C)C(=O)CN,n,x,x,x,x
COc1ccc(Br)cc1CNc1ccc2[nH]c(=O)[nH]c2c1,n,n,n,u,n
CCOc1ccc(-c2nonc2NC(=O)c2oc3ccc(F)cc3c2C)cc1,n,0.79µM[quencher],x,x,n
CCC(=O)N1CCc2cc(S(=O)(=O)NC(CC(C)C)C(=O)NCc3ccc(F)cc3)ccc21 (centres undefined),n,n,x,x,n
CC12CCC(C[N+](C)(C)C1)C2(C)C (centres undefined),n,n,8.9µM,n,n
CCN(C(=O)COC(=O)c1ccc(=O)n(Cc2ccccc2)n1)C1CCCCC1,n,x,x,x,x
CC1=C(c2ccc(C(C)C)cc2)S(=O)(=O)N=C1N1CCC(C(=O)NCCc2ccco2)CC1,n,25µM[quencher],x,x,n
COc1cc(CNC(C)c2ccccc2)cc(Br)c1OCc1ccccc1 (centres undefined),n,x,x,x,x
Cc1ccc(S(=O)(=O)N2[C@@H](c3ccccc3F)C(C(=O)O)=CC[C@H]2c2ccc(Cl)c(Cl)c2)cc1,n,x,x,x,x
O=C(Nc1cccc(C(F)(F)F)c1)c1ccc2nc(-c3ccco3)c(-c3ccco3)nc2c1,n,8.9µM[quencher],n,u,u
CCOC(=O)c1nc(N/N=C/c2ccccc2)sc1Br,n,x,x,x,x
COC1=C(Nc2ccc(O)cc2)C(=O)c2ccccc2C1=O,n,u,n,u,35µM
CC(=O)Nc1ccc(NC(=O)CCCCCN2C(=O)c3ccccc3C2=O)cc1,n,n,n,n,n
CCOc1ccccc1NC(=O)COC(=O)Cc1ccc(-c2ccccc2)cc1,n,32µM[quencher],n,n,u
Cc1cc(C)c2c(=O)cc(C(=O)Nc3ccc(S(=O)(=O)Nc4onc(C)c4C)cc3)oc2c1,n,126µM[quencher],x,x,n
O=C(O)C(c1ccc(Cl)cc1)c1ccc(Cl)cc1,x,n,x,x,n
COc1ccc(CCNC(=O)c2ccc3nc(-c4ccco4)c(-c4ccco4)nc3c2)cc1OC,n,11µM[quencher],n,x,u
COc1cccc2c1C(=O)c1c(O)c3c(c(O)c1C2=O)C[C@@](O)(C(=O)CO)C[C@H]3O[C@H]1C[C@@H](N)[C@H](O)[C@@H](C)O1.[W],x,x,n[14.2 µM],x,x
N#C/C(=C\c1ccc(-c2cccc(Cl)c2)o1)C(=O)Nc1cccc(C(F)(F)F)c1,n,0.089µM[quencher],x,x,u
CSCC[C@H](NC(=O)[C@@H]1Cc2ccccc2CN1)C(=O)Nc1ccc2c(c1)OCO2,n,x,x,x,x
C1=C/CC/C=C/CC/C=C/CC/1,x,n,x,x,n
COc1ccc2ccc3c(c2c1)N=CC1(O3)N(C)c2ccccc2C1(C)C (centres undefined),x,u,n,n,28µM
COc1cc(NC(=O)COC(=O)CNC(=O)c2ccc(C)cc2)c(C)cc1[N+](=O)[O-],n,10µM[quencher],n,n,n
Cc1cccc(Cn2c(SCc3ccc(C(=O)NC4CCCC4)cc3)nc3cccnc32)c1,n,n,x,x,n
CCc1cccc(CC)c1NC(=O)CSc1nc2ccc(N3C(=O)C4C(C3=O)[C@H]3C=C[C@@H]4C3)cc2s1 (some centres undefined),n,n,2µM,n,n
SMILES,ERG-DNA inh,TR SRC2 fluor cs,GoLoco inh red,CBFb-RUNX1 inh,TRb SRC2 PPI
O=C(/C=C/Nc1ccccc1F)c1cccs1,n,n,8.9µM,n,n
CCOc1ccccc1NC(=O)C(OC(=O)c1cnccn1)c1ccccc1 (centres undefined),n,x,x,x,x
CC[n+]1cc(-c2ccccc2)nc(N2CCOCC2)n1,x,n,7.1µM,n,n
COc1cc(C(C(=O)NC(C)(C)C)N(C(=O)CNC(=O)c2cccs2)c2cccnc2)cc(OC)c1OC (centres undefined),n,x,x,x,x
C=CC(C)(CCC=C(C)C)OC(C)=O (centres undefined),x,n,x,x,n
CC/C(=C/c1sc2ccc(C)cc2[n+]1CCO)SC,n,n,n,n,n
CCCCCCc1cc2cc(C(=O)OCC)c(=O)oc2cc1O,n,n,n,n,n
COc1cc(CNc2ccc(O)cc2)cc(Br)c1OCc1ccccc1,40µM,n,n,n,u
O=C(O)c1ccc2nc(-c3ccco3)c(-c3ccco3)nc2c1,n,u,n,u,n
CCOC(=O)c1c(NC(=O)C2=C(C)NC(=S)NC2c2ccccc2C(F)(F)F)sc(C)c1C (centres undefined),35µM,n,n,n,n
Cc1nn(-c2ccccc2)c(N2CCCC2)c1/C=N/NC(=O)c1ccccc1O,n,n,n,n,n
